RmlC RmlD mix = RmlC and RmlD coupled enzyme inhibitors, primary screen, biochemical, 384-well, compound mixtures, retest. RmlC/RmlD coupled enzyme inhibition, 384-well mixture HTS. inhibition, % at 5.5 µM. 0.39% of 110,000 active. AID 1532, 2009; in the data active = inhibition above about 30%, passing the limit was not always enough
HIV RNase H inh = HIV-1 RT RNase H inhibitors, primary screen, biochemical, fluorescence. Gag-Pol polyprotein (Human immunodeficiency virus type 1 group M subtype B (isolate …. RT-RNase H RNA/DNA duplex cleavage. inhibition, % at 10 µM. 1.9% of 65,000 active. AID 565, 2006; in the data active = inhibition above about 50%
Hits are given with their value; i = inactive; nt = no result shown; + = active, no number; ! = a repeat was not active. Shown is part of a subset that was picked to be rich in hits.

SMILES	RmlC RmlD mix	HIV RNase H inh
O=C(Nc1cccc2c1CCCC2)c1ccc(Br)o1	i	i
S=c1[nH]nc(CSc2nc3ccccc3s2)n1C1CCCCC1	i	nt
COc1ccc(CN2CC[C@H]3C=CC[C@@H](C(=O)NCCc4ccccc4)[C@H]3C2=O)cc1OC	i	nt
COc1ccc2nc3oc(C(=O)N4CCC(C(N)=O)CC4)cc3cc2c1	34	i
O=C(NC1CCCCC1)C1CCCN1S(=O)(=O)c1cccc2nsnc12 (centres undefined)	i	i
O=C(O)CCCCC1CCSS1 (centres undefined)	73	nt
COc1ccc(/C(N)=N/OC(=O)CSc2ccccc2)cc1OC	i	nt
O=C(/C=C/c1ccccc1)N/C(=C/c1ccccc1)C(=O)N1CCCCC1	i	nt
CCn1c(SCC(=O)Nc2cccc(C)c2)nc2c(c1=O)SC(C)C2 (centres undefined)	i	i
CCOC(=O)c1cc2c(nc1N)CC(C)(C)OC2	39	nt
N#Cc1cc2c(nc1SCC(N)=O)CCCCC2	i	nt
N#CC1=C2SCN(Cc3ccco3)CN2C(=O)CC1c1ccccc1F (centres undefined)	i	nt
Nn1c(SC/C=C/c2ccccc2)nnc1-c1ccncc1	nt	52
COC(=O)C[C@H]1c2cc(F)cc(F)c2S(=O)(=O)N1C1CCN(Cc2ccccc2)CC1	i	nt
c1ccc(-c2ccccn2)nc1	i	i
Cc1ccc(-n2c(O)c(C=Nc3ccc4c(c3)OCO4)c3ccccc3c2=O)cc1C	i	nt
COC(=O)Cc1cc(=O)[nH]c(/N=C(/NC(=O)c2ccccc2)Nc2ccccc2C)n1	nt	53
CC(C)CCN1C(=O)c2ccc(C(=O)NCC3CCCO3)cc2C1=O (centres undefined)	i	i
O=C(Nc1ccc2c(c1)nc1n2CCN(Cc2ccccc2)C1)NC1CCCCC1	i	nt
CCn1c(O)c(C=Nc2ccccc2)oc1=S	i	54
CCNC(=O)c1cc2c(=O)n3cccc(C)c3nc2n(Cc2ccc(C)cc2)c1=N	84	i
N#CCCS(=O)(=O)c1nnnn1-c1ccccc1	i	i
CCCCOCCCn1c(N)c(C(=O)OC(C)COC)c2nc3ccccc3nc21 (centres undefined)	i	i
Brc1ccccc1-c1nnc2sc(Cc3ccccc3)nn12	i	i
O=C(NCC(=O)N(c1cccc(F)c1)C(C(=O)NCC1CCCO1)c1ccccc1)c1ccco1 (centres undefined)	i	i
SMILES	RmlC RmlD mix	HIV RNase H inh
Cc1ccc2oc(-c3ccc(NC(=O)c4ccc5c(c4)OCO5)cc3)nc2c1	i	64
Cc1ccc(NS(C)(=O)=O)c(C(=O)c2ccccc2)c1	i	nt
CCOC(=O)c1sc(=S)n(-c2ccccc2)c1N	i	nt
O=c1[nH]c(Cn2nnc(-c3ccccc3)n2)nc2scc(-c3ccccc3)c12	i	53
COc1ccc(Cn2c3nc4ccccc4nc3c3c(=O)n(Cc4ccco4)c(C)nc32)cc1	nt	62
Cc1nc(N2CCN(C(c3ccccc3)c3ccccc3)CC2)[nH]c(=O)c1C	i	i
C=CCOC(=O)C1=C[C@@H](c2csc3ccccc23)[C@H](CCCO)[C@@H](OCC)O1	i	nt
CCOc1cccc(-c2nnc3sc(C4CCCCC4)nn23)c1	i	59
Cc1ccc(C(=O)CSc2ccccn2)cc1	i	i
CC(=O)n1c2ccccc2c2c1c1ccccc1n2C	i	57
CCCCOc1ccc(Cl)cc1Nc1nc(NCCO)nc(N2CCCC2)n1	i	nt
O=C1Nc2ccccc2C12OCCS2 (centres undefined)	i	i
O=C(NCCc1cccs1)C1CC(c2c(Cl)cccc2Cl)=NO1 (centres undefined)	i	nt
CCOC(=O)CSc1nc2ccccc2c(=O)n1CC1CCC(C(=O)NCc2ccco2)CC1 (centres undefined)	i	i
COC(=O)c1sc2nc(N3CCCCC3)c3c(c2c1N)CC(C)(C)N(C)C3	37	i
C[C@H](NC(=O)CCC1CCC(=O)N1)c1ccccc1 (some centres undefined)	i	nt
CCOC(=O)c1c(N)sc(C(=O)N(C)C)c1C	i	i
COCCNc1cc(C)nc2c(-c3ccccc3OC)c(C)nn12	i	i
COc1cccc2cc(-c3nnc(SCC(=O)Nc4cc(C(F)(F)F)ccc4Cl)n3N)oc12	i	64
Cc1cccn2c(=O)c3cc(C(=O)N4CCN(C(=O)c5ccco5)CC4)n(C)c3nc12	nt	i
O=C1NC(c2ccc(Br)cc2)Nc2sc3c(c21)CCC3 (centres undefined)	i	nt
COCCN1CCn2c(nc3cc(NC(=O)NC4CCCCC4)ccc32)C1	59	i
CCC(NC(=O)OC(C)(C)C)C(=O)Oc1ccc2c3c(c(=O)oc2c1)CCC3 (centres undefined)	+	i
N#CC1=C(N)Oc2cc3c(cc2C1c1ccc(Cl)cc1)OCO3 (centres undefined)	i	55
Cc1cc(C)n2c(SCC(=O)N3CCN(S(=O)(=O)c4ccc(Cl)cc4)CC3)nnc2n1	i	70
SMILES	RmlC RmlD mix	HIV RNase H inh
COc1cc(C2C3=C(CC(C)(C)CC3=O)Nc3c2c(=O)[nH]c(=O)n3Cc2ccccc2)ccc1O (centres undefined)	nt	67!
CCNC(=O)c1sc(=S)n(-c2ccc(C)cc2)c1N	i	nt
COc1ccc(Cn2c(C)nc3c(c2=O)c2nc4ccccc4nc2n3Cc2ccco2)cc1	nt	81
CC(O)c1nc2ccccc2n1CCOc1ccccc1 (centres undefined)	i	nt
O=C(c1cc(-c2cccs2)on1)N1CCN(c2ccc(F)cc2)CC1	i	i
O=C1C2C3C=CC(C3)C2C(=O)N1CNc1ccccn1 (centres undefined)	i	nt
Cc1cc(-c2cc(C(=O)NCc3ccccc3)on2)nc(S(C)(=O)=O)n1	i	nt
CCC(NC(=O)OC(C)(C)C)C(=O)Oc1cc(C)cc2oc(=O)c3c(c12)CCC3 (centres undefined)	i	nt
O=C(c1cc(-c2cccs2)on1)N1CCN(c2ccccc2)CC1	nt	57
CN1Cc2cc(C(=O)c3cc(Cl)cc(CSc4ncccn4)c3O)cnc2NC1=O	i	59
C=C(C)CSc1nc2c(cc1C#N)CCC2	i	i
CCOC(=O)c1ccc(NC(=O)c2nc[nH]c2C(=O)N[C@@H](CC(C)C)C(=O)OCc2ccccc2)cc1	i	nt
COc1ccc(-c2cc3c(=O)n(CC(=O)NC4CCN(Cc5ccccc5)CC4)ncn3n2)cc1	nt	64
CCOC(=O)C(CC)(CC)C(=O)/C=C/c1cccc(Br)c1	i	nt
CCC(c1nnc(SCC(=O)NC23CC4CC(CC(C4)C2)C3)o1)N(C)C (centres undefined)	i	nt
Cc1ccc(-c2ccc(CCC(=O)O)o2)cc1	i	nt
Cc1ccc(CN2CCN(CC(=O)NCc3ccc(Cl)cc3)C2=O)cc1	i	i
CCN(CCCNC(=O)CCNC(=O)Cn1cnc2ccccc2c1=O)c1ccccc1	i	i
CCOC(=O)Cc1cc(=O)[nH]c(/N=C(/NC(=O)c2ccccc2)Nc2ccccc2C(F)(F)F)n1	i	nt
CCOc1ccc(OCC)c(NC(=O)Nc2ccc3c(c2)N(C)C(=O)CS3)c1	i	nt
O=C(Nc1ccc(-c2csc(Nc3cccc(C(F)(F)F)c3)n2)cc1)c1cc([N+](=O)[O-])cc(C(F)(F)F)c1	i	nt
O=C(CSc1nnc(-c2ccc(Cl)cc2)o1)N1CCN(c2ccccc2)CC1	nt	50
Cc1onc(-c2ccccc2Cl)c1C(=O)NCCn1c(C)cc2ccccc21	nt	i
COC1(OC)C=CC(=O)C=C1NC(=O)c1ccccc1OC(C)=O	i	nt
CN1C(=O)N(C)C(=O)C2(Sc3ccccc3C2=O)C1=O	+	i
CCCCOc1ccccc1NC(=O)CC1Nc2ccccc2NC1=O (centres undefined)	i	69
CCOC(=O)c1sc(NC(=O)/C=C/c2cnn(C)c2C)c(C(=O)OC(C)C)c1C	i	nt

Screening data (PubChem BioAssay)
